Experimental data reported in PubChem BioAssay AID2314 (National Center for Advancing Translational Sciences (NCATS), 2010).
Screen size: about 300,000 compounds; about 37,000 (12%) were called active. The full list was thinned out, with actives kept by preference. A number with no mark means an inactive call. Cut-off read from the data, not from the text of the source: active = max response mostly above about 13% (no sharp cut-off); inactive = mostly below about 14%.

assay: Cycloheximide Counterscreen for Small Molecule Inhibitors of Shiga Toxin; settings: cell reporter, cycloheximide protein synthesis inhibition counterscreen; stronger effect = higher value; note: read at 38.3 µM for the half of the compounds with a filed dose; 0% is about no effect

Row | SMILES | max response
1 | O=C(COc1cccc(F)c1)Oc1ccc(C(=O)c2ccccc2)cc1 | 15.6%
2 | COc1ccc2c(C(=O)c3ccc(C)cc3)n(CCC(N)=O)[n+]([O-])c2c1 | 7.82%
3 | CCN(CC)CCCSc1nc2ccccc2s1 | 36% (active)
4 | Cc1ccccc1N(C(=O)CNC(=O)c1cccs1)C(C(=O)NC1CCCC1)c1ccncc1 (stereo not given) | -8.35%
5 | CC(=O)Nc1cccc(NC(=O)c2ccc3c(c2)CCN3S(C)(=O)=O)c1 | 2.48%
6 | Cc1ccc(CN(CC(=O)NCC2CCCO2)S(=O)(=O)c2ccc(C)cc2)cc1 (stereo not given) | -1.68%
7 | CCCc1c(C)nc2c(Br)cccc2c1Cl | -2.12%
8 | COc1ccc(C(C)C)cc1S(=O)(=O)Nc1ncn[nH]1 | -4.29%
9 | Nc1nc(-c2ccccc2)cc(-c2ccccc2)n1 | 21% (active)
10 | COC(=O)c1c(-c2ccc(C)cc2)csc1N | 9.52%
11 | COc1ccc(C)cc1N(CC(=O)N1CCCC1)S(=O)(=O)c1ccccc1 | 9.95%
12 | O=C(C1=C[C@H](c2ccc(C(F)(F)F)cc2)C[C@H](OCc2ccc(CO)cc2)O1)N1CCN(Cc2ccccc2)CC1 | -1.19%
13 | CCOC(=O)c1nn(-c2cccc(C)c2)cc1C(=O)c1ccccc1 | 43.2% (active)
14 | O=C(Nc1ccc(-c2nnc(-c3ccccc3)o2)cc1)C1CCCO1 (stereo not given) | 39.1% (active)
15 | CCCOc1ccc(NC(=O)CC2C(=O)N(C)C(=S)N2Cc2ccc3c(c2)OCO3)cc1 (stereo not given) | -2.42%
16 | Cc1c(C2=CCN(S(=O)(=O)c3ccc(Cl)cc3)CC2)c2ccccc2n1C | -3.88%
17 | CCCCn1nc(C(=O)OCC(=O)Nc2sccc2C(N)=O)c2ccccc2c1=O | 11.3%
18 | O=C(Nc1ccc(OCC(=O)N2CCOCC2)cc1)c1cc(F)c(F)cc1Cl | 2.51%
19 | CCc1ccccc1S(=O)(=O)Cc1ccc(C(=O)NCCc2ccccc2)o1 | 16%
20 | N#C/C(=C(/O)Cc1cccc2ccccc12)c1nc2ccccc2s1 | -8.33%

Row | SMILES | max response
21 | COc1ccc(NC(=O)CCN2CCCC2)c(OC)c1 | -1.44%
22 | O=C(Nc1cccc([N+](=O)[O-])c1)Nc1ccc(Cl)cn1 | -1.76%
23 | COC(=O)c1cccc(N(C(=O)c2ccco2)C(C(=O)NC2CCCC2)c2ccco2)c1 (stereo not given) | -1.82%
24 | COc1cccc(/C(C)=N/Nc2ncc(Cl)cc2Cl)c1 | 41.6% (active)
25 | O=C(c1ccccc1)c1ccc(C(=O)N2CCN(c3ccccc3)CC2)cc1 | 11.3%
26 | COc1ccc(C(CCN(Cc2ccc(OC)c(OC)c2)C(=O)CCl)c2ccccc2)cc1 (stereo not given) | -1.89%
27 | CCN(C(=O)C1CCCN(c2nc(-c3ccc(OC)cc3)no2)C1)c1ccc(OC)cc1 (stereo not given) | -1.83%
28 | NC(=O)Cn1c(=O)oc2ccccc21 | -2.47%
29 | O=C(Cc1ccccc1)N/N=C/c1ccc(Cl)cc1Cl | 12%
30 | Clc1ccc(CN2CCCCCC2)cc1Cl | -3.66%
31 | COc1ccc(C2Nc3ccccc3C(=O)N2Cc2ccccc2)cc1Cn1nnc2ccccc21 (stereo not given) | -1.8%
32 | COc1ccc(/C=N/NC(=O)c2ccccc2)cc1OS(=O)(=O)c1ccccc1 | 17.9% (active)
33 | O=C(NCCS(=O)(=O)c1ccc(Br)cc1)c1ccccc1Cl | -3.1%
34 | Cc1[nH]n(C(N)=S)c(=O)c1N=Nc1ccc(Cl)cc1Cl | 12.2%
35 | CNC(=O)c1c(NC(NC(=O)c2ccco2)C(=O)c2ccc(Cl)cc2)sc2c1CCCC2 (stereo not given) | -2.69%
36 | CC(=O)c1cccc(NC(=O)[C@@H](NC(N)=O)C(C)C)c1 | -2.8%
37 | Cc1nc(C(=O)Nc2ccc(Cl)cc2)sc1C1(C)CC(c2ccccc2)=NO1 (stereo not given) | 9.03%
38 | CCn1c(=O)c2cc(C(=O)Nc3cccc(C(C)=O)c3)sc2c2ccccc21 | -2.44%
39 | O=C(CCc1ccccc1)Nc1ccnn1C1CCN(Cc2ccc(OCCO)cc2)CC1 | -1.22%
40 | COc1ccc(-n2nnnc2SCC(=O)Nc2ccccc2)cc1 | -4.18%

Row | SMILES | max response
41 | CCCCCc1ccc(-c2ccc(OCC)cc2)nc1 | 15.6% (active)
42 | Cc1cccc(N=C2NN=C(c3c[nH]c4ccccc34)CS2)c1 | 25.2% (active)
43 | COc1ccc(C(=O)NC(C)Cn2nc(C)cc2C)cc1OC1CCN(C(C)=O)CC1 (stereo not given) | -1.29%
44 | CCN(C(=O)CSc1nnc(-c2ccncc2)o1)c1ccccc1 | -2.4%
45 | CCCc1cc(=O)[nH]c(SCC(=O)N2C(C)CCCC2C)n1 (stereo not given) | -2.36%
46 | Cc1[nH]c2ccccc2c1C(=O)COC(=O)C(C)C | 17.9% (active)
47 | CCOc1cccc2c1OC1(CCCCC1)N1N=C(c3cccnc3)CC21 (stereo not given) | 40.7% (active)
48 | Brc1ccc(CSc2ccc(-c3ccco3)nn2)cc1 | 28.4% (active)
49 | Cc1ccc(NC(=O)c2csc3c2CCCC3)cc1 | 46.6% (active)
50 | O=C(NNC(=O)C1CCN(c2ncccn2)CC1)c1ccccc1 | -2.14%
51 | O=S(=O)(c1cccc2nonc12)N1CCN(c2cccc(Cl)c2)CC1 | 0.53%
52 | Cc1cc(-c2n[nH]c(=S)n2/N=C/c2ccco2)n[nH]1 | 0.979%
53 | Cc1ccc(S(=O)(=O)N2CCN(C(=O)CSc3cc(C)ccc3C)CC2)c(C)c1 | 12.6%
54 | CCOc1ccc(NC(=S)N2CCCCCC2)cc1 | 26.7%
55 | CCn1c(SCC(=O)N/N=C/C=C/c2ccccc2[N+](=O)[O-])nnc1-c1ccccc1 | 8.3%
56 | Cc1ccc(S(=O)(=O)N(CC(=O)NCCSC2CCCCC2)c2ccccc2F)cc1 | -3.31%
57 | CC(C)(C)NS(=O)(=O)c1ccc(NC(=O)C2CCCO2)cc1 (stereo not given) | -3.65%
58 | CC(=O)c1cccc(NC(=O)C2CCCN(S(=O)(=O)c3cccc4nonc34)C2)c1 (stereo not given) | -1.65%
59 | O=C(c1ccc(Br)o1)N(c1ccccn1)C1CCCCC1 | 0.638%
60 | CCCCCN1CC(O)=C(c2nc(-c3ccc(Cl)cc3)cs2)C1=N | -0.837%
